Our source for the INHIBITION values is ChEMBL document CHEMBL4513216, “Probing the Open Global Health Chemical Diversity Library for Multistage-Active Starting Points for Next-Generation Antimalarials” (ACS Infect Dis, 2020).

Each structure is given as a SMILES string. The whole screen tested about 69,000 compounds, of which about 8,600 (12%) showed an effect of 50% or more. The entries come from a sample that favours strong results as a whole.

The assay deals with Plasmodium berghei. Put plainly: Screen against P. berghei liver stage (PbLuc), transformed with Luciferase, at 10uM. The class given is functional, HepG2. The note with it: tested at 10 uM.
Regarding `c1coc(CN2CCCn3c(CN4CCOCC4)nnc3C2)c1`, the INHIBITION stood at -4.26%.
Then `Cc1cccc(NC(=O)[C@@H]2CCCN2Cc2ccc(C#N)cc2F)n1`, with 25.2%; and `CC(=O)N1CCC2(CC1)CN(C(=O)c1cccnc1)c1ccc(F)cc12`, with 34.9%.
Regarding `Cc1ncsc1CN(C)Cc1cc2c(cc1OC(F)F)OCO2`, the INHIBITION is listed as 34.9%.
For the compound `Cc1cc(F)c2c(c1)CCCN2S(=O)(=O)c1ncn(C)c1Cl`, the INHIBITION is 33.7%.
With `c1cncc(N2CCCn3nnc(CN4CCCCC4)c3C2)c1`, the INHIBITION is reported as 70.3%.
Consider `O=C(Cc1cccc(F)c1)NCCNS(=O)(=O)C1CCCC1`, for which the INHIBITION is recorded as 25.3%.
As for `CN(C)C(=O)N1CC(C(=O)NCC2CC2)C2(CCOCC2)C1` (stereo not drawn), the INHIBITION was 36.7%.
Take `O=C(c1ccnnc1)N1CC[C@]2(C[C@H](Oc3ncccc3F)CO2)C1`: the INHIBITION came to -29.3%.
On to `CC(=O)NCc1ccc(C(=O)NC2CCc3nc(C)cn3C2)o1` (stereo not drawn), for which the INHIBITION was found to be 17.945%.
As for `CC(=O)N1CCC(N2CCN(Cc3ccc(C)o3)C(CCO)C2)CC1` (stereo not drawn), the INHIBITION was 33.7%.
Then `CCOCCn1c(=O)[nH]c2cc(C(=O)N(C)CCc3cn[nH]c3)ccc21`, with 50.1%; and `Cc1nn(C)c(C)c1C1CCCN1C(=O)c1ccnc(N(C)C)c1` (stereo not drawn), with -4.16%.
For `CC(NC(=O)NCCCN(C)S(C)(=O)=O)c1ccc(Cl)cc1` (stereo not drawn), the INHIBITION stood at 62.6%.
As for `O=C(Nc1cnccn1)[C@@H]1COC[C@H]2CN(c3ncc(F)cn3)C[C@H]21`, the INHIBITION is listed as -22.7%.
As for `c1ccc(CCN2CCOC(CNc3cccnn3)C2)nc1` (stereo not drawn), the figure is -71.2%.
As for `O=C(CCn1ncc2c(Cl)cccc21)NCC1CC1`, the figure is 68.9%; as for `Cc1nn(C)c(Cl)c1CNCc1cccnc1N1CCCCC1`, -13%; as for `Cc1cc(C(=O)Nc2cnn(CC(F)(F)F)c2)nc(N(C)C)n1`, 0.91%.
Consider `Cc1ccc2nc(CNCCCOc3ccccc3)cc(O)c2c1` [UCSF924], for which the INHIBITION came out at 75.7%.
Then `Cc1nc(N2CCN(C(=O)C3CCCC3)CC2)c2c(n1)c(C)nn2C`, with 35.8%; and `CN(Cc1ccccc1)C(=O)CCS(=O)(=O)c1ccc2c(c1)OCCO2`, with 41.4%.
For `COCC[C@]1(O)CCN(C(=O)CCn2c(C)cccc2=O)C[C@H]1C`, the INHIBITION was 1.94%.
Turning to `COc1ccc(F)cc1C(=O)C1CCCN(Cc2cnc(C)s2)C1` (stereo not drawn), the INHIBITION is on record as 47.2%.
Turning to `c1cnc2c(CN3CCCCC3c3ccncn3)cnn2c1` (stereo not drawn), the INHIBITION is listed as 16.5%.
As for `O=c1cnc2ccccc2n1CCCn1ccnc1`, the INHIBITION is given as 34%.
`CCOC1COC2(CCN(Cc3cccnc3OC)CC2)C1` (stereo not drawn): the INHIBITION is reported as 18.6%.
As to `CC(C)CN1CC2(CCN(C(=O)c3nc4ncccn4n3)CC2)CC1=O`, the INHIBITION was 56%.
Turning to `CCc1nc(C2CCCN2Cc2nnc(C3CC3)o2)no1` (stereo not drawn), the INHIBITION is reported as -5%.
Take `CCOCC1CN(Cc2cccnc2)Cc2nn(C)cc21` (stereo not drawn): the INHIBITION was found to be -21.4%.
As to `Cc1noc(C)c1C(=O)N1CCCC1c1c(C)nn(C)c1C` (stereo not drawn), the INHIBITION worked out at -50.5%.
Turning to `Cc1nn(C(C)C)c2cn(CC(=O)NC3CCSCC3)nc12`, the INHIBITION worked out at -3.83%.
Then `CN(Cc1cccc(-n2cccn2)c1)Cc1c[nH]cn1`, with 35.05%; and `O=S(=O)(C1CC1)N1CCC2(CC1)CC(Oc1cccnc1)CO2` (stereo not drawn), with 26.7%; and `CCC(c1ccccc1)c1nn2c(CN(CC)CC)nnc2s1` (stereo not drawn), with 23.1%.
Take `COCC1CC2(CCN(Cc3cnn(C)c3)CC2)CN1C(C)C` (stereo not drawn): the INHIBITION was 37.5%.
Then `CCCc1nc(C)cc(N2CCC3(CCC(=O)N(CC(N)=O)C3)CC2)n1`, with -42.1%.
Then `Cc1ccc2cccc(C(=O)NCCOCC3CC3)c2n1`, with -58.5%; and `CC(C)c1noc(C[S+]([O-])CC(=O)Nc2ccc(F)c(F)c2)n1` (stereo not drawn), with 51.3%; and `CN(C)CCN1CCOCC12CCN(C(=O)C1CC1)CC2`, with 6.55%.
For the compound `CSCc1cc(C(=O)NC2(C#N)CC2)ccc1F`, the INHIBITION is 32.3%.
Consider `Cc1nn(C)c2c(N3CCN(C(=O)C4CC4)CC3)ncnc12`, for which the INHIBITION was 44.1%.
Regarding `CN1CCN(Cc2ccc(Cl)cc2)CC1C(=O)O` (stereo not drawn), the INHIBITION came to 17%.
Then `CCn1cc(-n2cc3nc(N4CCC(C)CC4)[nH]cc-3c2=O)cn1`, with -85.9%; and `CCCc1nc(N2CCC(CCO)CC2)c2cnn(C)c2n1`, with 60%; and `CC(=O)c1ccc(OCC(=O)NS(=O)(=O)c2ccc(Cl)s2)cc1`, with 36.8%.
Turning to `O=C(Cc1ccccc1Cl)Nc1cc(N2CCCC2)ncn1`, the INHIBITION was found to be -12.1%.
Take `Cc1ccc(OCCN2CCCC(c3cc(C(N)=O)[nH]n3)C2)cc1` (stereo not drawn): the INHIBITION is on record as 15.3%.
As for `CC1c2ccc(F)cc2CCN1C(=O)c1[nH]c(=O)[nH]c(=O)c1N` (stereo not drawn), the INHIBITION came to 23.6%.
As for `CNC(=O)CCc1cc(C)nc(C2CCN(C3CCCCC3)CC2)c1`, the INHIBITION was found to be 15.58%.
Regarding `COc1ccc(CN2CC(O)CN(C(=O)OCC(C)(C)C)CC2=O)cc1` (stereo not drawn), the INHIBITION came out at -15.6%.
Turning to `CCN(CC1CCOC1)C(=O)c1ccccc1N1CCOCC1` (stereo not drawn), the INHIBITION is on record as 26.8%.
On to `Cc1cnn(C2CCCN(C(=O)c3cccc(-n4cnnn4)c3)C2)c1` (stereo not drawn), for which the INHIBITION was found to be 14.75%.
In the case of `CC(=O)Nc1ccc(CNC(=O)CNCc2nnc(C)o2)cc1`, the INHIBITION amounted to 45.4%.
Turning to `O=S(=O)(c1ccc(-c2cnco2)cc1)N1CCCC2(CCNCC2)CC1`, the INHIBITION came to 52.7%.
For the compound `Cc1nc(N2CCC3(CCCN(CC4CC4)C3=O)C2)c2sccc2n1` (stereo not drawn), the INHIBITION was found to be 82.9%.
For the compound `Cc1cc(C)c2c(c1)C(NCc1c(C)nn(C)c1N(C)C)CCO2` (stereo not drawn), the INHIBITION is reported as 16.515%.
For `c1cnc(N2CCC3(CCCN(CC4CC4)C3)CC2)nc1`, the INHIBITION is 61.1%.
Regarding `CC(=O)NCC1CCN(Cc2nc(C3CC3)no2)CC1`, the INHIBITION is reported as 57.5%.
Take `Cc1cc(CN(Cc2ccccc2)CC(O)c2cccs2)on1` (stereo not drawn): the INHIBITION was 30.3%.
For `COc1c(CNC2CCc3c(Cl)cccc32)c(C)nn1C` (stereo not drawn), the INHIBITION amounted to 36.3%.
Turning to `CN(Cc1ccc(CCC(C)(C)O)cc1)Cc1cccc(O)c1`, the INHIBITION is given as 22.5%.
Take `O=C1CCC2(CCCN(Cc3nccs3)C2)N1CC1CC1` (stereo not drawn): the INHIBITION is recorded as 36.9%.
In the case of `O=C(O)c1ccccc1-c1cnc(CNC(=O)C2CCOCC2)nc1`, the INHIBITION came to -17.35%.
Then `CCn1cc(NS(=O)(=O)c2ccc(F)cc2)c(C(=O)NCC(C)C)n1`, with 22%; and `COc1cnc(C2(O)CCN(C(=O)c3scnc3C)CC2)c(OC)n1`, with 36.7%; and `CC(C(=O)NCc1ccc(N2CCNC(=O)C2)cc1)n1cncn1` (stereo not drawn), with 27.1%.
Consider `CCCNCc1ccc(-c2cc(N)nc3[nH]ccc23)cc1`, for which the INHIBITION came out at 19.7%.
As for `O=C1CC2(CCN(Cc3ccoc3)CC2)CN1Cc1cc(F)cc(F)c1`, the figure is 73.4%.
Consider `CC1(C)CC1(C(=O)N1CC(c2cccnc2)C1)c1ccc(F)cc1` (stereo not drawn), for which the INHIBITION is 21.2%.
In the case of `CC(C)Cc1noc(CN2CCN(C(=O)c3ccccc3F)CC2)n1`, the INHIBITION is recorded as -19.4%.
Turning to `COc1ccc(OCCN2CCN(Cc3nccn3C)CC2)cc1`, the INHIBITION was 14.1%.
Turning to `Cc1cc(C(=O)Nc2ccc(OCCN3CCN(C)CC3)cc2)[nH]n1`, the INHIBITION is -49.9%.
